The values that follow come from PubChem BioAssay (NCATS).

Values without a mark were called inactive. Results filed as inconclusive are left out. The source made the active and inactive calls. Unless noted, the call rests on the fitted dose curve; in most records, active means well fitted curve in either direction with a large enough effect (not every such curve was filed as active); inconclusive means small, poorly fitted or top-dose-only effect, or another doubt; inactive means flat fitted curve, though single readings scatter.

Test [1] deals with Lysosomal acid glucosylceramidase (Homo sapiens) (UniProt P04062). The experiment in a line: Glucocerebrosidase-p2 (AID 348; in the data active means potency below about 10 µM; further: potency means the concentration at half of the fitted maximal effect). The note with it: purified GBA, blue fluorogenic substrate, 40 min. In outline:
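Normal human glucocerebrosidase (0.2 nM) with blue fluorogenic substrate (80 uM final) in citrate/phosphate pH 5.9 with 10mM sodium taurocholate, 0.01% tween-20; 40 min RT, NaOH/glycine stop; fluorescence Ex 365/Em 440; AC50 from a titration from 0.6 nM upwards.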

The nature of test [2]: AP1 Signaling Pathway (AID 357).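 Further: ME-180 reporter cells stimulated with EGF at its EC50 level; on the % scale 0 is the no-effect control and ±100 the full control effect.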 To be noted: ME-180 AP-1-bla reporter, EGF-induced, beta-lactamase ratio, 5 h; at 7.69 µM (top of the series) unless noted. In outline: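 First, ME-180 AP-1-bla cells were cultured overnight at 37 °C in low-serum Opti-MEM. Next, titrated compounds with EC50 EGF were incubated 5 hours. Finally, CCF4 was added for 2.5 hours and the 460/530 nm ratio recorded.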

In test [3] the target is Cytochrome P450 1A2 (Homo sapiens) (UniProt P05177). The test is described as follows: p450-cyp1a2 (AID 410; calls by dose curve; further: potency means the concentration at half of the fitted maximal effect;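 on activity change, negative = inhibition: -100% = full effect of reference inhibitor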). The note with it: recombinant CYP1A2, luciferin-ME demethylation, luminescence; series mostly up to 11.4 µM. The procedure, abridged:
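Read-out is luminescence from luciferin produced by CYP1A2 demethylation of Luciferin-ME (100uM, at Km). Detection reagent stopped the 60 min NADPH-dependent reaction; signals were normalized to 57 uM furafylline.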

Test [4] can be described thus: NFAT Signaling Pathway (AID 444).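 Further: carbachol stimulus at about its EC50 of 1 µM final; on the % scale 0 is the no-effect control and ±100 the full control effect.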 To be noted: Jurkat NFAT-bla M1, carbachol, beta-lactamase ratio, 5 h; at 7.69 µM (top of the series) unless noted. The procedure, abridged: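 Jurkat cells with NFAT-driven β-lactamase reporter and co-expressed M1 receptor, stimulated with carbachol (final 1 uM, ~EC50), compound titration, 5 h at 37 °C. CCF4 loaded 1 h at RT; 460/530 nm ratio gave %activity and AC50.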

A short description of test [5]: Stat Signaling Pathway (AID 446).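 Further: ME-180 cervical cancer cells given 40 pM IL-6 alongside compound; SIE-controlled beta-lactamase reporter measured as 460/530 nm FRET emission ratio; on the % scale 0 is the no-effect control and ±100 the full control effect.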 The note with it: ME-180 (cervical carcinoma) SIE beta-lactamase reporter, IL-6 stimulated, 5 h; at 7.69 µM (top of the series) unless noted. In outline:
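Emission at 460 and 530 nm (excitation 405 nm) reports SIE-controlled beta-lactamase in ME-180 cells. Cells received compound with 40 pM IL-6 for 5 hrs at 37 C; data scaled between 300 pM IL-6 and 125 nM JAK-inhibitor controls.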

Test [6] addresses Glucocorticoid receptor (Homo sapiens) (UniProt P04150). The experiment in a line: GR-GFP Redistribution (AID 450;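 active means compounds whose dose series gives a full or clear partial fitted curve of increased nuclear translocation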; further: potency means the concentration at half of the fitted maximal effect). To be noted: U2OS GR-GFP nuclear translocation, laser cytometry, 2 h.
Test [7] has the same target. The experiment in a line: GR-EFC Redistribution (AID 451; calls by dose curve; further: potency means the concentration at half of the fitted maximal effect). To be noted: CHO-K1 GR-EFC translocation, beta-gal luminescence, 2 h. In outline: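 CHO-K1 cells expressing nuclear EA and GR-ED fragments of b-gal; compounds titrated up to 46 uM final, 2 h at 37 C. GR nuclear translocation read as complemented b-gal luminescence after 1 h RT detection.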
The target of test [8] is Mitogen-activated protein kinase 10 (Mus musculus) (UniProt Q61831). The experiment in a line: JNK3 AlphaScreen Assay (AID 530).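 Further: kinase came from lysate of stimulated human HepG2 cells; signal reports phosphorylation of biotinylated GST-cJun 1-79 at Ser73 with 10 µM ATP; on the % scale 0 is the no-effect control and ±100 the full control effect.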 The note with it: JNK3 lysate, c-Jun phosphorylation; series mostly up to 11.4 µM. In outline: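 HepG2 lysate (IL-1b/TNFa pre-activated) + biotin-GST-cJun 1-79 + anti-pSer73 cJun; cpd titration, 15 min RT; ATP 10 uM start; Tris pH 7.6, MgCl2, DTT, vanadate; beads in EDTA buffer; AlphaScreen.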
(Bead proximity is the source of the signal in Alpha formats.)

Test [9] deals with 3',5'-cyclic-AMP phosphodiesterase 4B (Homo sapiens) (UniProt Q07343). The experiment in a line: qHTS Assay for Inhibitors of PDE-IV (AID 607; active means well fitted activation curve with a large enough effect in the main read-out, with a control signal flat, not every such curve was filed as active; further: % of control where 0% means no effect). To be noted: HEK293 ACTOne CNG channel cells, membrane potential fluorescence; series mostly up to 22.9 µM. In outline:
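The readout is membrane depolarisation from a cAMP-sensing CNG channel, detected with a potential dye at ex 535/em 590. Cells were HEK293-derived (endogenous PDE-IV) at 1000 cells/well, titrated up to 22.9 uM final.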

Chain of Glucocorticoid receptor (Homo sapiens) (P04150 whole entry, looked up, the tested form may be a part): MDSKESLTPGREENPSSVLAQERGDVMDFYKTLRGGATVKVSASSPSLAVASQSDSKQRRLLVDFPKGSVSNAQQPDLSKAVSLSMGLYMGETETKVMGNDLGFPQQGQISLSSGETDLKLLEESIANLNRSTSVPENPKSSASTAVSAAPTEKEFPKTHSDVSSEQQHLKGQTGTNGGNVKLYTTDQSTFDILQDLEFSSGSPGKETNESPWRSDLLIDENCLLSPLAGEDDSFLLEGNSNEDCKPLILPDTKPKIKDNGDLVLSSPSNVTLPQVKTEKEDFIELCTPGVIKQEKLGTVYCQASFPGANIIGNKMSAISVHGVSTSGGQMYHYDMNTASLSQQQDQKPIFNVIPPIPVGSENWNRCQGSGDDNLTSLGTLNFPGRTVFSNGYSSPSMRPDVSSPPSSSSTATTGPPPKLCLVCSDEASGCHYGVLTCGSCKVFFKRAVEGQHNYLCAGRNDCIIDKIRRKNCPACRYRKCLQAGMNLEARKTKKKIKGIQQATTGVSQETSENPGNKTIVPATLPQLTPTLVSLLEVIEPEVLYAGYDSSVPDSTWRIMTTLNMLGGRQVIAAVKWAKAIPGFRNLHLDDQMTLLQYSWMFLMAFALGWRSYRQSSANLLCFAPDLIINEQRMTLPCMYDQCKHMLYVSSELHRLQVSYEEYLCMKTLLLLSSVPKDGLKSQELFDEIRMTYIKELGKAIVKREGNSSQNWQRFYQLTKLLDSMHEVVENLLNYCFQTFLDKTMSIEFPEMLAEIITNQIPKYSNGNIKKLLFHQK
Chain of 3',5'-cyclic-AMP phosphodiesterase 4B (Homo sapiens) (Q07343 whole entry, looked up): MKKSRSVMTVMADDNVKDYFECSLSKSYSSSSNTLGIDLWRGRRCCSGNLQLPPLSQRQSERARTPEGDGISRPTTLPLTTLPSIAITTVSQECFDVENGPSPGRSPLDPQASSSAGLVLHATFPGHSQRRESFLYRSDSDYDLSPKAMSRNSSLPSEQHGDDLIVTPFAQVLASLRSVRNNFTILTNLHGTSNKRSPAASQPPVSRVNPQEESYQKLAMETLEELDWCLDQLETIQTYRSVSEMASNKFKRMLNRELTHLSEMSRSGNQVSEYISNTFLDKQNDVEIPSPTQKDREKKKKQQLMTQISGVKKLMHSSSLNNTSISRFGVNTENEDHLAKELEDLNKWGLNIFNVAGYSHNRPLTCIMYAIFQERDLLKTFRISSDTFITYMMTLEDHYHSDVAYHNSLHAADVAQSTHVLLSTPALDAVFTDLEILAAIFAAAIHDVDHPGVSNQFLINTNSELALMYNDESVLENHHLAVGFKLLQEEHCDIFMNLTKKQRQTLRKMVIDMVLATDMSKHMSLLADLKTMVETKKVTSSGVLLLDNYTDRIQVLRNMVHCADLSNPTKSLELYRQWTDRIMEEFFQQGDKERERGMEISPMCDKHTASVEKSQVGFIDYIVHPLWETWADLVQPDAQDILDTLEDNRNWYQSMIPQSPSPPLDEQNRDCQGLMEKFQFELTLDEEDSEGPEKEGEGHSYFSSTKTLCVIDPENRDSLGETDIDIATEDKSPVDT
Chain of Cytochrome P450 1A2 (Homo sapiens) (P05177 whole entry, looked up): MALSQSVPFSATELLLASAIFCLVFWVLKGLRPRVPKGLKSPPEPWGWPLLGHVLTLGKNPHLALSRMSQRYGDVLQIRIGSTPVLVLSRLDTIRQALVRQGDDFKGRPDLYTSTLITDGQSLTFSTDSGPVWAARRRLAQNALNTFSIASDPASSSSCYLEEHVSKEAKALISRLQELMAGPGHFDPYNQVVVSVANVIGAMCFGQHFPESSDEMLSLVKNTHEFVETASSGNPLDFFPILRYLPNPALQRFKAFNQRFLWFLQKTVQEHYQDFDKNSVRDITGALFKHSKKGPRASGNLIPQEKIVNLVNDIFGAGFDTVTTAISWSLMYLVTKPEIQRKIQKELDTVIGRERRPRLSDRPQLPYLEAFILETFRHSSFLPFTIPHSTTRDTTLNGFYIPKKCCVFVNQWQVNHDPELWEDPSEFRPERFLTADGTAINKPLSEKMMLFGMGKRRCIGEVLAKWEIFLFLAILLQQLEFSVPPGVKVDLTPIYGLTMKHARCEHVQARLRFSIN
Chain of Lysosomal acid glucosylceramidase (Homo sapiens) (P04062 whole entry, looked up): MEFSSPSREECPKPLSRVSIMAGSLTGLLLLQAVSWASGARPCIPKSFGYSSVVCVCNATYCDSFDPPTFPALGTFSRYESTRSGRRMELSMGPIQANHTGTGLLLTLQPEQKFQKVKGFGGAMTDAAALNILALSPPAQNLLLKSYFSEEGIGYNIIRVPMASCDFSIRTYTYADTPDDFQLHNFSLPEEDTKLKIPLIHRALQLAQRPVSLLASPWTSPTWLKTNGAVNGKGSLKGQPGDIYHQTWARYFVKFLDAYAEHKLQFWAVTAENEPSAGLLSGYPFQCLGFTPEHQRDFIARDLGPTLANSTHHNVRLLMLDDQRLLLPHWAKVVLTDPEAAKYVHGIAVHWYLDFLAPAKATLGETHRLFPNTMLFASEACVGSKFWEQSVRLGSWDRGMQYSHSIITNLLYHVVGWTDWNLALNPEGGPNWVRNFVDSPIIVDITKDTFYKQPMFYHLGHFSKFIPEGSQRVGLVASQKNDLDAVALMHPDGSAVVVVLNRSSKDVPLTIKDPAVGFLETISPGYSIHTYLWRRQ

As for `c1ccc2c(c1)C(=Nc1ccc(N=C3c4ccccc4-c4ccccc43)cc1)c1ccccc1-2`, the Potency is over 11.4 µM in test [1], over 46 µM in [6] and over 9.22 µM in test [7]. Moreover, the activity change, negative = inhibition in [2] was -0.81%; in test [3] it was -19.6% [at 2.29 µM]; in [4] it was 10.5%. In test [5], the activity, negative = inhibition is 4.55%. The Potency result in [8] and in [9] was “inactive” throughout.

In the case of `CN(C)CCSCCO`, the Potency in test [1] is over 11.4 µM; in [6], over 46 µM; in [7] it was over 9.22 µM. The activity change, negative = inhibition in [2] is 7.7%; in test [3] it was -14.3% [at 2.29 µM]; in [4], 2.29%. The activity, negative = inhibition in test [5] was 9.73%. Besides, the Potency result in test [8] and in [9] was “inactive” throughout.

For `CN1CCN(CCCBr)CC1`, the Potency in [1] is over 11.4 µM; in test [6], over 46 µM; in [7], over 9.22 µM. Moreover, the activity change, negative = inhibition in test [2] is 5.14%; in test [4], 10.6%. Further, the Potency result in [3], in test [8] and in [9] was “inactive” in each case. Moreover, the activity, negative = inhibition in [5] is -3.86%.

In the case of `Cc1cc2sc(C)[n+](CCCOS(=O)(=O)O)c2cc1C`, the Potency in test [1] was over 11.4 µM; in [6] it was over 46 µM; in test [7], over 9.22 µM. The activity change, negative = inhibition was -5.1% in test [2] and 7.47% in test [4]. Further, the Potency entry in [3], in test [8] and in [9] was “inactive” each time. Besides, the activity, negative = inhibition in test [5] is 1%.

For the compound `NCCNc1ncnc2ccc(Cl)cc12`, the Potency in test [1] was 11.7 µM; in test [3], 1 µM (active); in test [6] it was over 46 µM; in test [7], over 9.22 µM. The activity change, negative = inhibition in test [2] was 5.69%; in test [4], -9.27%. In addition, the activity, negative = inhibition in test [5] was -14.9%. In addition, the Potency entry in test [8] and in test [9] was “inactive” throughout.

With `Nc1ncnc2nc(N3CCN(CCO)CC3)[nH]c12`, the figures for the Potency in test [1], in [6] and in [7] were over 11.4 µM, over 46 µM and over 9.22 µM, respectively. In addition, the activity change, negative = inhibition in test [2] is 2.43%; in [3], -1.2% [at 2.29 µM]; in test [4], 8.33%. Also, the activity, negative = inhibition in test [5] was -1.25%. For the same compound, the Potency entry in test [8] and in [9] was “inactive” in each case.

In the case of `O=C(NNC(=O)c1ccncc1)c1ccncc1`, the Potency in test [1] is over 11.4 µM; in test [6], over 46 µM; in test [7], over 9.22 µM. The activity change, negative = inhibition in [2] is 4.63%; in test [4], 6.39%. Moreover, the Potency entry in test [3], in test [8] and in test [9] was “inactive” each time. Further, in test [5], the activity, negative = inhibition was 2.81%.

Take `O=C(O)c1nc2nc(Cl)c(Cl)nc2[nH]1`: the Potency in test [1] was over 11.4 µM; in test [6] it was over 46 µM; in test [7], over 9.22 µM. Moreover, the values for the activity change, negative = inhibition in test [2] and in [4] were 0.697% and -0.0714%, respectively. The Potency entry in test [3], in [8] and in [9] was “inactive” in each case. Besides, the activity, negative = inhibition in [5] was 2.39%.

`O=C(O)C[C@H](Cc1ccc2c(c1)OCO2)C(=O)O`: the Potency in test [1] was over 11.4 µM; in test [6] it was over 46 µM; in [7], over 9.22 µM. The activity change, negative = inhibition in test [2] is 2.2%; in [4] it was -29.5%. The Potency result in [3], in [8] and in test [9] was “inactive” throughout. Moreover, the activity, negative = inhibition in [5] was -2.05%.

Take `O=C(O)CCCCn1ccc(=O)[nH]c1=O`: the Potency is over 11.4 µM in [1], over 46 µM in [6] and over 9.22 µM in test [7]. For the same compound, the values for the activity change, negative = inhibition in test [2] and in test [4] were 9.63% and -9.32%, respectively. The Potency result in test [3], in test [8] and in [9] was “inactive” in each case. Also, in [5], the activity, negative = inhibition is 4.56%.

Take `O=P(O)(O)O[C@@H]1O[C@H](CO)[C@@H](O)[C@H](O)[C@@H]1O`: the Potency in test [1] was over 11.4 µM; in test [6], over 46 µM; in test [7], over 9.22 µM. Also, the figures for the activity change, negative = inhibition in [2] and in test [4] were 4.24% and 2.61%, respectively. Also, the Potency result in test [3], in test [8] and in [9] was “inactive” each time. The activity, negative = inhibition in test [5] was 6.12%.

Turning to `Cc1nc2ccccc2nc1-c1ccc(N=[N+]([O-])c2ccc(-c3nc4ccccc4nc3C)cc2)cc1`, the Potency was over 11.4 µM in test [1], 6.31 µM (active) in [3], over 46 µM in test [6] and over 9.22 µM in test [7]. Also, the activity change, negative = inhibition in test [2] was 6.31%; in test [4], -3.33%. Moreover, in test [5], the activity, negative = inhibition is -5.62%. Moreover, the Potency entry in [8] and in test [9] was “inactive” throughout.

On to `Cc1ccc(S(=O)(=O)N[C@H](CO)C(=O)O)cc1`, for which the Potency in test [1] was over 11.4 µM; in test [6], over 46 µM; in test [7] it was over 9.22 µM. Moreover, the activity change, negative = inhibition in [2] was 1.84%; in [4], -20.5%. Further, the Potency entry in test [3], in [8] and in test [9] was “inactive” throughout. Further, the activity, negative = inhibition in [5] is 0.571%.

For `CCN(CC)C[C@@H](O)c1ccc2ccc3ccccc3c2c1`, the Potency was over 11.4 µM in test [1], 0.794 µM (active) in test [3], over 46 µM in test [6] and over 9.22 µM in [7]. For the same compound, the values for the activity change, negative = inhibition in test [2] and in test [4] were 15.5% and 16.1%, respectively. The activity, negative = inhibition in [5] is 13.3%. Also, the Potency result in test [8] and in test [9] was “inactive” throughout.
